Source: PubChem BioAssay (Tox21)
Calls of active or inactive are those of the source. Calls follow the shape of the full dose curve.

Assay: qHTS assay to identify small molecule agonists of the sonic hedgehog signaling (Shh) pathway (AID 1259368);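 also: NIH/3T3-derived 3T3Gli1-Luc cells carrying a stable Gli1-driven firefly luciferase reporter; nearly all actives have a fitted effect of over 15% in size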
Settings: NIH/3T3 Gli1-Luc reporter, luciferase, 24 h; series mostly up to 92.4 µM
Source text: National Center for Advancing Translational Sciences [NCATS]
NIH Chemical Genomics Center [NCGC]
U.S. Environmental Protection Agency [EPA]
National Institutes of Environmental Health Sciences [NIEHS]
National Toxicology Program [NTP]
The sonic hedgehog (Shh) pathway is essential for normal embryonic development. Dysregulation of the Shh pathway can cause severe developmental defects in organs. Therefore chemicals that interfere with the pathway are potential developmental toxicants. A cell line designated 3T3Gli1-Luc (DMB/OARSA/CFSAN/FDA, Laurel, MD), a NIH/3T3 derived clone containing stably integrated Gli1-Luc reporter is used to detect chemical interference of the Shh pathway, by changes in the expression of the firefly Luc gene under the control of the Gli1 transcriptional response element. This cell line was used to screen Tox21 libraries for identifying and prioritizing the potential developmental toxicants that interfere Shh pathway.
3T3 Gli1-Luc cells were dispensed at 2,000 per well in 5uL of culture medium into white solid bottom 1536-well plates (Greiner Bio-One, Monroe, NC) using a Multidrop Combi (Thermo Scientific, Waltham, MA) dispenser. The assay plates were incubated at 37 C and 5% CO2 for 4hr, and then 23nL of compounds dissolved in DMSO and positive control were transferred using a Pintool station (Wako, San Diego, CA). The assay plates were incubated at 37C and 5% CO2 for 24hr. For luciferase read, 4uL of Amplite Luciferase reporter gene assay reagent (AAT Bioquest, Inc. Sunnyvale, CA) was added to each well of the assay plates using Flying Reagent Dispenser (FRD, Aurora Discovery, San Diego, CA) and incubated at room temperature for 30min. The luminescence signal was measured using a ViewLux plate reader (Perkin Elmer, Shelton, CT).

Structure (SMILES) | outcome
CCN(C=O)CC | inactive
CCCCCCCC1CCCC1=O (stereo not given) | inactive
NO | inactive
NC(=O)N1c2ccccc2CC(=O)c2ccccc21 | inactive
CC1=NN(c2cc(S(=O)(=O)O)ccc2Cl)C(=O)C1N=Nc1ccccc1 (stereo not given) | inactive
CCOC(=O)c1ccccc1 | inactive
C1CCC2=NCCCN2CC1 | inactive
O=C(O)CCSCCC(=O)O | inactive
CC12CCC(C(=O)C1=O)C2(C)C (stereo not given) | inactive
CC(C)(C#N)Nc1nc(Cl)nc(NC2CC2)n1 | inactive
CCCCN(CCC(=O)OCC)C(C)=O | inactive
Cc1ccccc1N=C(N)N=C(N)N | inactive
Cc1ccc(C(=O)c2ccc(CC(=O)O)n2C)cc1 | inactive
O=C(O)Cc1csc(-c2ccc(Cl)cc2)n1 | inactive
C=C(C)C(=O)OCCOCCOCCOCCOC(=O)C(=C)C | inactive
CC(=O)N1C[C@H](O)C[C@H]1C(=O)O | inactive
Nc1ccn([C@@H]2O[C@H](CO)[C@@H](O)C2(F)F)c(=O)n1 | inactive
N[C@@H](CCC(=O)O)C(=O)O | inactive
NS(=O)(=O)Cc1noc2ccccc12 | inactive
CCC(C(=O)NC(=O)NC(C)=O)c1ccccc1 (stereo not given) | inactive

Structure (SMILES) | outcome
CC1CCC(CO)CC1 (stereo not given) | inactive
CNC(=O)Nc1ccc(Cl)c(Cl)c1 | inactive
CC1(C)OC[C@@H](COC(=O)CCc2ccc(OC[C@@H](O)CNCCNC(=O)N3CCOCC3)cc2)O1 | inactive
CC1OC1C1CCC2(C)OC2C1 (stereo not given) | inactive
CCOc1ccccc1OCC | inactive
CC1=CC(=O)[C@H]2C[C@@H]1C2(C)C | inactive
C[C@@H]1C[C@H]2[C@@H]3C[C@H](F)C4=CC(=O)C(Cl)=C[C@]4(C)[C@@]3(F)[C@@H](O)C[C@]2(C)[C@@]1(O)C(=O)CO | inactive
Nc1ccn([C@@H]2O[C@H](CO)[C@@H](O)[C@@H]2O)c(=O)n1 | inactive
CC(=O)O[C@@]12CO[C@@H]1C[C@H](O)[C@@]1(C)C(=O)[C@H](O)C3=C(C)[C@@H](OC(=O)[C@H](O)[C@@H](NC(=O)OC(C)(C)C)c4ccccc4)C[C@@](O)([C@@H](OC(=O)c4ccccc4)[C@H]21)C3(C)C | inactive
C=C[Si](OC(C)=O)(OC(C)=O)OC(C)=O | inactive
O=S(=O)(O)c1cccc2c(S(=O)(=O)O)cccc12 | inactive
CCCCOC(=O)CCC(C)=O | inactive
CC(=O)Nc1ccc(OCC(O)CNC(C)C)cc1 (stereo not given) | inactive
O=C(c1ccccc1O)c1ccccc1O | inactive
COc1ccc2cc1Oc1cc3c(cc1OC)CC[N+](C)(C)[C@H]3Cc1ccc(cc1)Oc1c(OC)c(OC)cc3c1[C@@H](C2)[N+](C)(C)CC3 | inactive
CCOC(=O)COC(=O)c1ccccc1C(=O)OCC | inactive
CCCCOCCOC(=O)CCCCCCCCC(=O)OCCOCCCC | inactive
CC(=O)C1CCCCC1=O (stereo not given) | inactive
CN(C)C(=O)Oc1cccc([N+](C)(C)C)c1 | inactive
COc1cc(C(=O)NCc2ccc(OCCN(C)C)cc2)cc(OC)c1OC | inactive
